Source: PubChem
HCV inh: qHTS Assay for Inhibitors of Hepatitis C Virus (HCV); Huh7.5.1 HCVcc-Cre infection, luciferase reporter, 44 h; 340,000 tested, 3.4% active; AID 651820, 2012; Potency, µM (series often up to 41.8 µM), inactives show top-dose activity change, negative = inhibition, usual class: inhibitors; active = well fitted inhibition curve with a large enough effect; inconclusive = small, poorly fitted or top-dose-only effect, or another doubt; inactive = no such curve, though single readings can be large or run the other way; also: potency is read from the fitted curve at half-maximal effect
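Infectious HCV cell culture screen: compound-treated cells (1,000/well, pre-plated 4 h) are infected with HCVcc-Cre at roughly 0.5 moi and grown 44 h. Infection is quantified by luciferase signal after 15 min substrate incubation at room temperature.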
HCMV inh: qHTS Assay for inhibitors of the human cytomegalovirus (HCMV) | activity change, negative = inhibition, % at 57.5 µM | HFF cells, HCMV-luciferase reporter, 72 h; active compounds read low | 410,000 tested, 4.5% active; in the data active = activity change below about -60%; inconclusive = no clear call, values can overlap the other calls; inactive = above about -39%
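Two-dose cell screen: HFF monolayers treated with compounds and infected with luciferase-expressing HCMV at 1 PFU/cell, 72 h at 37C, then lysed for luciferase measurement.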
VACV mCherry inh: qHTS for Stage-Specific Inhibitors of Vaccinia Orthopoxvirus: mCherry Reporter Primary qHTS. Potency, µM (titrated, usually from 36.5 µM), for the others: at the top dose activity change, negative = inhibition, hits mostly inhibitors. Vaccinia virus mCherry reporter infection, fluorescence. 310,000 tested, 0.63% active; calls by dose curve; tested in A549 cells; also: potency is read from the fitted curve at half-maximal effect; nearly all actives have a fitted effect of over 35% in size
Vaccinia Venus: qHTS for Stage-Specific Inhibitors of Vaccinia Orthopoxvirus: Venus Reporter Primary qHTS; Vaccinia virus Venus reporter expression, fluorescence; Potency, µM (titrated, usually from 36.5 µM), without a hit: at the top dose activity change, negative = inhibition, most hits filed as inhibitors; 330,000 tested, 0.46% active; AID 720580, 2013; calls by dose curve; tested in A549 cells; also: potency is read from the fitted curve at half-maximal effect; nearly all actives have a fitted effect of over 30% in size
MARV entry inh: qHTS for inhibitors of binding or entry into cells for Marburg Virus | Marburg virus pseudotyped entry inhibition, cell reporter | AID 540276, 2011 | 300,000 tested, 1.8% active | Potency, µM (doses to about 37.8 µM), for inactives: at the highest dose activity change, negative = inhibition, hits mostly inhibitors; calls by dose curve; tested in HEK293 cells; also: potency is read from the fitted curve at half-maximal effect
LASV entry inh: qHTS for Inhibitors of binding or entry into cells for Lassa Virus; Lassa virus pseudotype entry inhibition, cell reporter; Potency, µM (top dose mostly 37.9 µM), for inactives: top-dose activity change, negative = inhibition, most hits filed as inhibitors; 300,000 tested, 1.2% active; calls by dose curve; tested in HEK293 cells; also: potency is read from the fitted curve at half-maximal effect; nearly all actives have a fitted effect of over 50% in size
* marks the source's active call; other numbers are inactive results; ! = not active in a repeat; [ ] = dose if it differs, or a comment. This is a sample that favours compounds with a hit; in the whole collection about 7.8% have one here. % is scaled to controls: 0 for no effect and ±100 for the full control effect.

How did CC1CCCCN1c1ncnc(N)c1[N+](=O)[O-] (stereo not given) do in these assays?
HCV inh: -1%; HCMV inh: -77*; VACV mCherry inh: -24%; Vaccinia Venus: -14%; MARV entry inh: -5%[46.1 µM]

How did CCCC1=Nc2cc(C(=O)NCCc3ccccc3)ccc2Sc2ccc(C)cc21 do in these assays?
HCMV inh: -67*; VACV mCherry inh: -7%; Vaccinia Venus: inconclusive; MARV entry inh: inconclusive; LASV entry inh: -11%[46.1 µM]

What do the screens show for `O=c1c(-c2nc3ccccc3s2)cccn1Cc1ccc(Cl)c(Cl)c1`?
HCV inh: inconclusive; HCMV inh: -63*; MARV entry inh: 1%; LASV entry inh: 4%

What do the screens show for `CCNC(=S)NNC(=O)c1cc(-c2cccc(C)c2)nc2ccccc12`?
HCV inh: -23%; HCMV inh: 118; MARV entry inh: -29%; LASV entry inh: inconclusive

How did Cc1ccc(S(=O)(=O)N(C)c2ccc(C(=O)Nc3ccccn3)cc2)cc1 do in these assays?
HCV inh: -24%; HCMV inh: -1; VACV mCherry inh: -4%; Vaccinia Venus: -10%; MARV entry inh: 13%; LASV entry inh: -10%

What do the screens show for `COc1ccc(CCNC(=O)Cn2c(=O)n(Cc3ccco3)c(=O)c3ccc(Cl)cc32)cc1OC`?
HCV inh: 11µM*!; HCMV inh: inconclusive; VACV mCherry inh: -14%; Vaccinia Venus: -1%; MARV entry inh: inconclusive; LASV entry inh: -6%

How did COC(=O)c1sc(NC(=O)c2cc(-c3ccccc3)nc3ccccc23)c(C#N)c1C do in these assays?
HCV inh: 11µM*; HCMV inh: -97*; VACV mCherry inh: 16µM*; Vaccinia Venus: inconclusive; MARV entry inh: inconclusive; LASV entry inh: inconclusive

Results for CCC[N+](C)(C)c1ccc(/C=C/c2ccncc2)cc1 ?
VACV mCherry inh: 211%; Vaccinia Venus: inactive

Results for COc1ccc2c(c1)c1c(c(=O)n(-c3cccc(C)c3)c(=O)n1Cc1cccc(Cl)c1)n2C ?
HCMV inh: -67*; VACV mCherry inh: -11%; Vaccinia Venus: -12%; LASV entry inh: 1%[46.1 µM]

How did CC(=O)N1CCN(c2ccnc3cc(Cl)ccc23)CC1 do in these assays?
HCV inh: 21%; HCMV inh: inconclusive; VACV mCherry inh: inactive; Vaccinia Venus: -11%; MARV entry inh: 0%[46.1 µM]; LASV entry inh: 17%[46.1 µM]

Results for Cc1ccc(-n2nnnc2SCC(=O)Nc2ccccc2N2CCCCC2)cc1C ?
HCV inh: 10µM*; HCMV inh: -27; Vaccinia Venus: inconclusive; MARV entry inh: 13µM*; LASV entry inh: inconclusive

What do the screens show for `CCOC(=O)Cn1c(=O)n(CC2CCCO2)c2nc(-c3cccc(C)c3)nc(C(N)=O)c21` (stereo not given)?
HCMV inh: 12; VACV mCherry inh: -14%; Vaccinia Venus: -11%; LASV entry inh: 4%[46.1 µM]

Results for C/C(=N\NC(=O)c1cc(C2CC2)nc2ccccc12)c1ccc(C)s1 ?
HCV inh: -6%; HCMV inh: -4; VACV mCherry inh: inconclusive; Vaccinia Venus: inconclusive; MARV entry inh: inconclusive; LASV entry inh: 1%

Results for OCCN1CCN(CC/C=C2/c3ccccc3CSc3ccccc32)CC1 ?
HCV inh: inconclusive; HCMV inh: -22

What do the screens show for `CCS(=O)(=O)c1c(S(=O)(=O)CC)c2cc(C(C)(C)C)ccn2c1C(=O)c1ccc(F)cc1`?
HCMV inh: -11; VACV mCherry inh: -14%; Vaccinia Venus: 1%; MARV entry inh: 8%[46.1 µM]; LASV entry inh: 6%[46.1 µM]

Results for Cc1cc(OCCOCCNCc2ccccc2)ccc1C(C)C ?
HCV inh: -17%; HCMV inh: -9

How did Cc1nc2c3cc(F)ccc3n(CCN3CCCCC3)c2s1 do in these assays?
HCV inh: -29%; HCMV inh: 35; VACV mCherry inh: inactive; Vaccinia Venus: -18%; MARV entry inh: 7.1µM*; LASV entry inh: -29%[46.1 µM]
